Assay results: PubChem BioAssay (NCI)
Where “and” joins values, the source holds several entries; their conditions need not be identical. Equal values may be shown once. The panel holds about 79,000 compounds, 15% with a hit somewhere; the sample as a whole holds those more often. Unmarked numbers belong to inactive results. Calls of active or inactive are those of the source. Cut-off read from the data, not from the text of the source: active = growth inhibition above about 70%; inactive = the rest.

Assay: NCI Yeast Anticancer Drug Screen. Data for the rad50 strain (AID 155);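 note: 0% = growth of vehicle-only cultures of the same strain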
Settings: S. cerevisiae rad50 strain growth inhibition; at 5.0 µM (retest, dose inferred, filed as 0.5); stronger effect = higher value
Procedure, shortened: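 Inhibition values express reduced yeast growth in compound-treated cultures relative to vehicle-treated controls.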

SMILES | growth inhibition
Cc1[nH]nc(-c2cccnc2)c1N=NN1CCOCC1 | -4%
CC1CCC2(CC1)NC1=C(CC(C)CC1)C1=C2CC(C)CC1 (configuration not stated) | 46%
CCCCCC(Oc1ccc(Cl)cc1)C(=O)O (configuration not stated) | 2%
COc1cc2c(c(C3C(=O)N(C)c4ccc(Br)cc43)c1OC)OCO2 (configuration not stated) | 3%
c1ccc(-c2cc(CN3CCOCC3)c(-c3ccccc3)o2)cc1 | -1%
CCOc1nc(N)nc(C)c1N=Nc1ccc(Br)cc1 | 9%
C=CC1(NC(=O)c2ccccc2)CCC(C(C)(C)C)CC1 (configuration not stated) | -10%
Cc1cccc2ccc3cc(CC(=O)O)c4cccc(C)c4c3c12 | 45%
CCC(C)Sc1nc2c([nH]1)c(=S)n(C)c(=O)n2C (configuration not stated) | 9%
O=S(=O)(c1ccc(NC(=S)NCc2ccncc2)cc1)N1CCCCC1 | -30%
COc1ccccc1/C=C1\NC(=S)N(/C=C2\C(=O)Oc3ccccc3C2=O)C1=O | 8%
CCCCCCCCCCCCCCCCC/C=N\NC(=O)CCCC(=O)N/N=C/CCCCCCCCCCCCCCCCC | 1%
CC(C(=O)NN)C(O)C(C)(C)O (configuration not stated) | 3%
CCCN(CCC)C(=S)N/N=C/c1cccc(C)n1 | -8%
COC(=O)CSc1nc2[nH]c(SC)c(C(N)=O)c2c(=O)n1-c1ccccc1 | -2%
O=C(c1ccccc1)C(Br)CCCC(Br)C(=O)c1ccccc1 (configuration not stated) | 30%
CC1(C)c2ccccc2Cc2cc3ccccc3nc21 | 0%
COc1ccc2c(c1)[n+]([O-])c(-c1ccc(Cl)c(Cl)c1)c(N)[n+]2[O-] | 23%

Same assay, conditions: S. cerevisiae rad50 strain growth inhibition; at 50.0 µM (retest, dose inferred, filed as 5.0); stronger effect = higher value

SMILES | growth inhibition
Cc1[nH]nc(-c2cccnc2)c1N=NN1CCOCC1 | 70% (active)
CC1CCC2(CC1)NC1=C(CC(C)CC1)C1=C2CC(C)CC1 (configuration not stated) | 87% (active)
CCCCCC(Oc1ccc(Cl)cc1)C(=O)O (configuration not stated) | 84% (active)
COc1cc2c(c(C3C(=O)N(C)c4ccc(Br)cc43)c1OC)OCO2 (configuration not stated) | 3%
c1ccc(-c2cc(CN3CCOCC3)c(-c3ccccc3)o2)cc1 | 98% (active)
CCOc1nc(N)nc(C)c1N=Nc1ccc(Br)cc1 | 90% (active)
C=CC1(NC(=O)c2ccccc2)CCC(C(C)(C)C)CC1 (configuration not stated) | 96% (active)
Cc1cccc2ccc3cc(CC(=O)O)c4cccc(C)c4c3c12 | 99% (active)
CCC(C)Sc1nc2c([nH]1)c(=S)n(C)c(=O)n2C (configuration not stated) | 39%
O=S(=O)(c1ccc(NC(=S)NCc2ccncc2)cc1)N1CCCCC1 | -2%
COc1ccccc1/C=C1\NC(=S)N(/C=C2\C(=O)Oc3ccccc3C2=O)C1=O | 32%
CCCCCCCCCCCCCCCCC/C=N\NC(=O)CCCC(=O)N/N=C/CCCCCCCCCCCCCCCCC | -3%
CC(C(=O)NN)C(O)C(C)(C)O (configuration not stated) | -5%
CCCN(CCC)C(=S)N/N=C/c1cccc(C)n1 | 100% (active)
COC(=O)CSc1nc2[nH]c(SC)c(C(N)=O)c2c(=O)n1-c1ccccc1 | -4%
O=C(c1ccccc1)C(Br)CCCC(Br)C(=O)c1ccccc1 (configuration not stated) | 64%
CC1(C)c2ccccc2Cc2cc3ccccc3nc21 | 98% (active)
COc1ccc2c(c1)[n+]([O-])c(-c1ccc(Cl)c(Cl)c1)c(N)[n+]2[O-] | 98% (active)

Same assay, conditions: S. cerevisiae rad50 strain growth inhibition; at 50.0 µM; stronger effect = higher value

SMILES | growth inhibition
Cc1[nH]nc(-c2cccnc2)c1N=NN1CCOCC1 | 64%
CC1CCC2(CC1)NC1=C(CC(C)CC1)C1=C2CC(C)CC1 (configuration not stated) | 3.8%
CCCCCC(Oc1ccc(Cl)cc1)C(=O)O (configuration not stated) | 81.7% (active)
COc1cc2c(c(C3C(=O)N(C)c4ccc(Br)cc43)c1OC)OCO2 (configuration not stated) | 4.3%
c1ccc(-c2cc(CN3CCOCC3)c(-c3ccccc3)o2)cc1 | 52.8%
CCOc1nc(N)nc(C)c1N=Nc1ccc(Br)cc1 | 70.2% (active)
C=CC1(NC(=O)c2ccccc2)CCC(C(C)(C)C)CC1 (configuration not stated) | 48.9%
Cc1cccc2ccc3cc(CC(=O)O)c4cccc(C)c4c3c12 | 99.7% (active)
CC(=O)OC1COC(SC(=N)N)C(OC(C)=O)C1OC(C)=O (configuration not stated) | 41.4% and 24.4% and 20%
CCC(C)Sc1nc2c([nH]1)c(=S)n(C)c(=O)n2C (configuration not stated) | 87.7% (active)
O=S(=O)(c1ccc(NC(=S)NCc2ccncc2)cc1)N1CCCCC1 | 15.5%
Nc1ccc(S(=O)(=O)O)c2ccccc12 | -17.7% and -12.8% and 15.7%
COc1ccccc1/C=C1\NC(=S)N(/C=C2\C(=O)Oc3ccccc3C2=O)C1=O | 73.2% (active)
CSc1ccccc1C(=O)O | -0.25% and -1.5% and -11%
CCCCCCCCCCCCCCCCC/C=N\NC(=O)CCCC(=O)N/N=C/CCCCCCCCCCCCCCCCC | 98.7% (active)
CC(C(=O)NN)C(O)C(C)(C)O (configuration not stated) | 58.7%
OCC(O)C(O)C(O)C(O)CNCC(O)C(O)C(O)C(O)CO (configuration not stated) | 5.3% and 10.1% and 19.6%
CCCN(CCC)C(=S)N/N=C/c1cccc(C)n1 | 90.3% (active)
Cc1ccc(S(=O)(=O)OCC(O)C(O)COS(=O)(=O)c2ccc(C)cc2)cc1 (configuration not stated) | 35.8% and -13.8% and 12.6%
COC(=O)CSc1nc2[nH]c(SC)c(C(N)=O)c2c(=O)n1-c1ccccc1 | 2.35%
NCC(=O)NC(CO)C(=O)O (configuration not stated) | -8.05% and -12.9% and -12.8%
COC1OC2COC(c3ccccc3)OC2C(O)C1O (configuration not stated) | -23.9% and 17.1% and 20.4%
O=C(c1ccccc1)C(Br)CCCC(Br)C(=O)c1ccccc1 (configuration not stated) | 97% (active)
CC1(C)c2ccccc2Cc2cc3ccccc3nc21 | 97.8% (active)
OC(c1ccccc1)C(O)c1ccccc1 (configuration not stated) | 5.85% and 22.8% and 24.1%
COc1ccc2c(c1)[n+]([O-])c(-c1ccc(Cl)c(Cl)c1)c(N)[n+]2[O-] | 99.5% (active)
